From PubChem BioAssay AID1035475 (Broad Institute, 2014) come the findings set out here.

Entries with a potency or affinity are not part of this list. Records with an inconclusive call do not appear. Activity calls are given as the source filed them.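 The calls were made as follows: active = fluorescent signal drops by 40% or more, counted as a hit; inconclusive = no clear call, values can overlap the other calls; inactive = the rest, including any activity in the opposite direction.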

The assay in a line: blockers of FN fibrillogenesis by fibroblasts – AH1F cells, Alexa488-FN fluorescence, cherry-picks, dose response (AID 1035475).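 Also: AH1F fibroblasts incorporating labeled fibronectin into their extracellular matrix; 0% = neutral control wells and -100% = wells without labeled fibronectin.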 The conditions noted are these: Alexa488-fibronectin deposition fluorescence, overnight; series mostly up to 35 µM; activity change, negative = inhibition: at the top concentration.
As to `C[C@H](CO)N1C[C@H](C)[C@@H](CN(C)Cc2ccc(-c3ccccc3)cc2)Oc2ccc(NC(=O)CCCN(C)C)cc2C1=O`, the “activity change, negative = inhibition” value was 27% (inactive).
For the compound `COC(=O)C[C@@H]1CC[C@@H]2[C@H](COc3ccc(NC(=O)Cc4cccs4)cc3C(=O)N2C)O1`, the “activity change, negative = inhibition” value is 7.52% (inactive).
Then `C=CCC[C@H](Cc1ccc(F)cc1)C(=O)OC[C@H](Cc1c[nH]c2ccccc12)NC(=O)[C@@H](CC=C)CC(=O)N[C@@H](CO)Cc1ccccc1`, with 19.2% (inactive); and `CO[C@@H]1CN(C)C(=O)c2cc(NC(=O)Nc3cc(Cl)cc(Cl)c3)ccc2OC[C@H](C)NC[C@@H]1C`, with 4.27% (inactive); and `O=C(OCC(O)C(O)COC(=O)c1ccccc1)c1ccccc1` (stereo not given), with -11.1% (inactive).
Then `C[C@@H]1CN([C@H](C)CO)C(=O)c2cc(-c3ccccc3)cnc2O[C@@H]1CN(C)Cc1ccccc1`, with 31% (inactive); and `CN(C)C(=O)c1ccc(-c2ccc3c(c2)[C@H]2[C@H](CCN2C(=O)c2ccc(F)cc2)[C@H](CO)N3C)cc1`, with 29.3% (inactive).
Then `C[C@H]1CN([C@@H](C)CO)C(=O)c2cccc(NC(=O)Nc3ccc(C(F)(F)F)cc3)c2O[C@H]1CN(C)C(=O)Nc1cccc2ccccc12`, with -1.4% (inactive); and `Cn1cnc(S(=O)(=O)N2CCN(c3ccccc3)CC2)c1`, with -23.9% (inactive); and `CN1c2ccc(-c3ccccc3)cc2[C@H]2[C@H](CCN2C(=O)CN2CCOCC2)[C@H]1CO`, with 34.4% (inactive).
As to `C[C@H](CO)N1C[C@H](C)[C@@H](CN(C)Cc2ccc(-c3ccccc3)cc2)Oc2ccc(NC(=O)C3CCCCC3)cc2C1=O`, the “activity change, negative = inhibition” value is 20.7% (inactive).
Then `CO[C@H]1CN(C)C(=O)c2ccc(NC(=O)c3ccc(-c4ccccc4)cc3)cc2OC[C@@H](C)NC[C@H]1C`, with 12.2% (inactive); and `C[C@H](O)C#Cc1ccc2c(c1)O[C@H](CN(C)C)[C@H](C)CN([C@@H](C)CO)S2(=O)=O`, with 28% (inactive); and `C[C@H](O)C#Cc1ccc2c(c1)O[C@@H](CN(C)C)[C@H](C)CN([C@@H](C)CO)S2(=O)=O`, with 32.9% (inactive).
Then `COCC(=O)Nc1ccc2c(c1)C(=O)N(C)[C@H]1CC[C@@H](CC(=O)NCc3ccccc3Cl)O[C@@H]1CO2`, with 40.5% (inactive).
Then `C[C@H](CO)N1C[C@H](C)[C@H](CN(C)C)Oc2cc(C#C[C@@H](C)O)ccc2S1(=O)=O`, with 27.1% (inactive); and `C[C@H]1CN([C@@H](C)CO)C(=O)c2cc(NC(=O)CCCN(C)C)ccc2O[C@H]1CN(C)Cc1ccc(-c2ccccc2)cc1`, with -3% (inactive).
Consider `COC(=O)C[C@H]1CC[C@H]2[C@@H](COc3ccc(NC(=O)Cc4cccs4)cc3C(=O)N2C)O1`, for which the “activity change, negative = inhibition” value is 28% (inactive).
Then `Nc1c(C(=O)NCc2ccco2)nnn1Cc1ccccc1`, with 1.31% (inactive); and `CC1(C)Cc2c(C#N)c(SCC(=O)c3ccccc3)nc(N3CCOCC3)c2CS1`, with -29.1% (inactive).
Then `COCC(=O)Nc1ccc2c(c1)C(=O)N(C)[C@H]1CC[C@H](CC(=O)NCc3ccccc3Cl)O[C@H]1CO2`, with 12.8% (inactive); and `C[C@@H]1CN([C@H](C)CO)C(=O)c2cc(NC(=O)C3CCCCC3)ccc2O[C@H]1CN(C)Cc1ccc(-c2ccccc2)cc1`, with 6.62% (inactive).
Take `O=C(Nc1ccc(Cl)cc1)N1C[C@H]2[C@@H](c3ccccc31)[C@H](CO)N2CC1CCCC1`: the “activity change, negative = inhibition” value is 40.8% (inactive).
Then `Cc1ccc(S(=O)(=O)N2CC[C@@H]3[C@@H](CO)Nc4ccc(-c5cccc(C(=O)N(C)C)c5)cc4[C@@H]32)cc1`, with 15.5% (inactive).
The value for `O=C(CN1CCCC1)Nc1ccc(Oc2ccc(NC(=O)CN3CCCC3)cc2)cc1` was -14.8% (inactive).
Then `CO[C@@H]1CN(C)C(=O)c2cc(NC(=O)Nc3cc(Cl)cc(Cl)c3)ccc2OC[C@@H](C)NC[C@@H]1C`, with 8.56% (inactive); and `N#C[C@@H]1[C@@H](c2ccccc2C2=CCCCC2)[C@@H](CO)N1S(=O)(=O)c1ccccc1`, with 35.2% [at 30 µM] (inactive); and `Cc1ccc(S(=O)(=O)N2CC3(C)CN(S(=O)(=O)c4ccc(C)cc4)CC(C)(C2)C3=O)cc1`, with 6.47% (inactive).
Consider `Cc1ccc([N+](=O)[O-])cc1NC(=O)CN(C(=O)c1ccccc1Cl)C1CCCCC1`, for which the “activity change, negative = inhibition” value is -14.8% (inactive).
The value for `N#C[C@@H]1[C@H](c2ccccc2C2=CCCCC2)[C@H](CO)N1S(=O)(=O)c1ccccc1` was 25.5% (inactive); that for `N#C[C@H]1[C@H](c2ccccc2C2=CCCCC2)[C@H](CO)N1S(=O)(=O)c1ccccc1` was 23.3% (inactive).
Then `Cc1ccc(NC(=O)COC(=O)c2cc(Cl)ccc2[N+](=O)[O-])c(C)c1`, with -12.9% (inactive); and `CO[C@H]1CN(C)C(=O)c2cc(NC(=O)Nc3cc(Cl)cc(Cl)c3)ccc2OC[C@H](C)NC[C@H]1C`, with 9.38% (inactive).
Then `COCC(=O)Nc1ccc2c(c1)C(=O)N(C)[C@@H]1CC[C@@H](CC(=O)NCc3ccccc3Cl)O[C@H]1CO2`, with 16.5% [at 30 µM] (inactive).
With `COC(=O)C[C@@H]1CC[C@H]2[C@H](COc3ccc(NC(=O)Cc4cccs4)cc3C(=O)N2C)O1`, the “activity change, negative = inhibition” value is -0.769% [at 30 µM] (inactive).
